Screen size: about 5,500 compounds; about 2,000 (36%) were called active. Roughly 18% stayed inconclusive and do not appear here. Cut-off read from the data, not from the text of the source: active = normalized growth mostly below about 0.91 (no sharp cut-off); inconclusive = no clear call, values can overlap the other calls; inactive = mostly above about 0.92. This is one part of the list.
Test: chemical genetic growth profiling, strain panel (AID 1159580);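 note: tested at 20 µM; growth read once vehicle control cultures reached saturation at 30 °C; 1 = growth at the plate median or of vehicle wells; lower values mean less growth of the strain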
Conditions: growth OD

Measured: normalized growth

C[C@]12CCC(=O)C=C1CCC1C2[C@@H](O)C[C@@]2(C)C1CC[C@]2(O)C(=O)CO (stereo partly drawn)
inactive: S. cerevisiae deletion strains, locus YJR075W, strain HOC1, active compounds read low 1.01 | S. cerevisiae deletion strains, locus YKL009W, strain mrt4, active compounds read low 0.992 | S. cerevisiae deletion strains, locus YKL068W, active compounds read low 1.01 | S. cerevisiae deletion strains, locus YKL085W, strain MDH1 (second series), active compounds read low 0.998 | S. cerevisiae deletion strains, locus YKL085W, strain MDH1, active compounds read low 0.998 | S. cerevisiae deletion strains, locus YKL160W, strain elf1, active compounds read low 0.955 | S. cerevisiae deletion strains, locus YKR001C, strain vps1, active compounds read low 0.971 | S. cerevisiae deletion strains, locus YKR026C, strain gcn3, active compounds read low 0.993 | S. cerevisiae deletion strains, locus YKR091W, strain srl3, active compounds read low 0.999 | S. cerevisiae deletion strains, locus YLL001W, strain dnm1, active compounds read low 0.994 | S. cerevisiae deletion strains, locus YLL026W, active compounds read low 0.982 | S. cerevisiae deletion strains, locus YLL041C, strain sdh2, active compounds read low 0.99 | S. cerevisiae deletion strains, locus YLR027C, strain aat2, active compounds read low 1 | S. cerevisiae deletion strains, locus YLR039C, strain RIC1, active compounds read low 1.05 | S. cerevisiae deletion strains, locus YLR058C, strain SHM2, active compounds read low 1.02 | S. cerevisiae deletion strains, locus YLR102C, strain apc9, active compounds read low 0.993 | S. cerevisiae deletion strains, locus YLR113W, strain HOG1, active compounds read low 0.99 | S. cerevisiae deletion strains, locus YLR221C, strain rsa3, active compounds read low 0.985 | S. cerevisiae deletion strains, locus YLR258W, strain gsy2, active compounds read low 0.971 | S. cerevisiae deletion strains, locus YLR262C, strain YPT6 (second series), active compounds read low 1 | S. cerevisiae deletion strains, locus YLR262C, strain YPT6, active compounds read low 1.08 | S. cerevisiae deletion strains, locus YLR268W, strain sec22, active compounds read low 0.977 | S. cerevisiae deletion strains, locus YLR320W, strain mms22, active compounds read low 0.986 | S. cerevisiae deletion strains, locus YLR330W, strain CHS5, active compounds read low 1.01 | S. cerevisiae deletion strains, locus YLR342W, strain FKS1 (second series), active compounds read low 1.01 | S. cerevisiae deletion strains, locus YLR342W, strain FKS1, active compounds read low 0.999 | S. cerevisiae deletion strains, locus YLR357W, strain rsc2, active compounds read low 0.957 | S. cerevisiae deletion strains, locus YLR370C, strain arc18, active compounds read low 1 | S. cerevisiae deletion strains, locus YLR371W, strain rom2, active compounds read low 0.971 | S. cerevisiae deletion strains, locus YLR384C, strain iki3, active compounds read low 0.998 | S. cerevisiae deletion strains, locus YLR418C, strain cdc73, active compounds read low 1.01 | S. cerevisiae deletion strains, locus YML016C, strain PPZ1, active compounds read low 1.02 | S. cerevisiae deletion strains, locus YML032C, strain rad52, active compounds read low 1.01 | S. cerevisiae deletion strains, locus YML120C, strain ndi1, active compounds read low 1.01 | S. cerevisiae deletion strains, locus YML124C, strain tub3, active compounds read low 0.994 | S. cerevisiae deletion strains, locus YMR058W, strain fet3, active compounds read low 1.01 | S. cerevisiae deletion strains, locus YMR078C, strain ctf18, active compounds read low 0.998 | S. cerevisiae deletion strains, locus YMR125W, strain sto1, active compounds read low 0.96 | S. cerevisiae deletion strains, locus YMR129W, active compounds read low 0.993 | S. cerevisiae deletion strains, locus YMR205C, strain PFK2, active compounds read low 0.967 | S. cerevisiae deletion strains, locus YMR223W, strain ubp8, active compounds read low 0.993 | S. cerevisiae deletion strains, locus YMR231W, strain pep5, active compounds read low 1 | S. cerevisiae deletion strains, locus YMR263W, strain SAP30, active compounds read low 1.02 | S. cerevisiae deletion strains, locus YMR307W, strain GAS1, active compounds read low 1.04 | S. cerevisiae deletion strains, locus YNL067W, strain RPL9B, active compounds read low 1.02 | S. cerevisiae deletion strains, locus YNL071W, strain lat1, active compounds read low 1.01 | S. cerevisiae deletion strains, locus YNL153C, strain GIM3, active compounds read low 1.03 | S. cerevisiae deletion strains, locus YNL183C, strain NPR1, active compounds read low 0.939 | S. cerevisiae deletion strains, locus YNL209W, strain ssb2, active compounds read low 0.99 | S. cerevisiae deletion strains, locus YNL233W, strain BNI4, active compounds read low 1.02 | S. cerevisiae deletion strains, locus YNL248C, strain rpa49, active compounds read low 0.989 | S. cerevisiae deletion strains, locus YNL250W, strain rad50, active compounds read low 1.01 | S. cerevisiae deletion strains, locus YNL271C, strain bni1, active compounds read low 0.995 | S. cerevisiae deletion strains, locus YNL298W, strain CLA4, active compounds read low 1.01 | S. cerevisiae deletion strains, locus YNL307C, strain MCK1, active compounds read low 0.995 | S. cerevisiae deletion strains, locus YNL322C, strain KRE1 (second series), active compounds read low 0.969 | S. cerevisiae deletion strains, locus YNL322C, strain KRE1, active compounds read low 1.01 | S. cerevisiae deletion strains, locus YNR049C, strain mso1, active compounds read low 0.999 | S. cerevisiae deletion strains, locus YNR052C, strain pop2, active compounds read low 0.999 | S. cerevisiae deletion strains, locus YOL012C, strain htz1 0.617 | S. cerevisiae deletion strains, locus YOL147C, strain pex11, active compounds read low 1.02 | S. cerevisiae deletion strains, locus YOR001W, strain rrp6, active compounds read low 1.01 | S. cerevisiae deletion strains, locus YOR061W, strain CKA2, active compounds read low 1.02 | S. cerevisiae deletion strains, locus YOR069W, strain VPS5, active compounds read low 1.01 | S. cerevisiae deletion strains, locus YOR070C, strain gyp1, active compounds read low 0.966 | S. cerevisiae deletion strains, locus YOR080W, strain dia2, active compounds read low 1.01 | S. cerevisiae deletion strains, locus YOR083W, strain WHI5, active compounds read low 0.945 | S. cerevisiae deletion strains, locus YOR106W, strain vam3, active compounds read low 0.971 | S. cerevisiae deletion strains, locus YOR136W, strain idh2, active compounds read low 0.985 | S. cerevisiae deletion strains, locus YOR144C, strain elg1, active compounds read low 0.995 | S. cerevisiae deletion strains, locus YOR184W, strain ser1, active compounds read low 0.993 | S. cerevisiae deletion strains, locus YOR231W, strain MKK1, active compounds read low 0.99 | S. cerevisiae deletion strains, locus YOR265W, strain rbl2, active compounds read low 0.985 | S. cerevisiae deletion strains, locus YOR270C, strain vph1, active compounds read low 0.996 | S. cerevisiae deletion strains, locus YOR290C, strain snf2, active compounds read low 0.983 | S. cerevisiae deletion strains, locus YOR316C, strain cot1, active compounds read low 0.994 | S. cerevisiae deletion strains, locus YPL051W, strain arl3, active compounds read low 0.927 | S. cerevisiae deletion strains, locus YPL055C, strain LGE1, active compounds read low 1.02 | S. cerevisiae deletion strains, locus YPL078C, strain atp4, active compounds read low 0.97 | S. cerevisiae deletion strains, locus YPL106C, strain sse1, active compounds read low 0.926 | S. cerevisiae deletion strains, locus YPL240C, strain hsp82, active compounds read low 0.992 | S. cerevisiae deletion strains, locus YPL256C, strain CLN2, active compounds read low 0.949 | S. cerevisiae deletion strains, locus YPR119W, strain clb2, active compounds read low 0.99 | S. cerevisiae deletion strains, locus YPR141C, strain kar3, active compounds read low 0.999 | S. cerevisiae deletion strains, locus YPR163C, strain tif3, active compounds read low 0.986 | S. cerevisiae deletion strains, locus YPR167C, strain met16, active compounds read low 0.991 | S. cerevisiae deletion strains, strain wtn01, active compounds read low 0.972 | S. cerevisiae strains, strain wild type, active compounds read low 1.02

Reference: PubChem BioAssay AID1159580 (chemical genetic matrix, 2015)
